# Screens as filed in PubChem BioAssay.
# Only some compounds are listed: those with a hit (about 21% of all), similar ones and a draw of the others.
# HCV inh – inhibitors of hepatitis C virus infection; Huh7.5.1 HCVcc-Cre infection, luciferase reporter, 44 h; Potency, µM (highest dose often 41.8 µM), inactives show at the highest dose activity change, negative = inhibition, actives largely listed as inhibitors; actives 3.4% (n = 340,000); further: potency means the concentration at half of the fitted maximal effect; on the % scale 0 is the no-effect control and ±100 the full control effect
#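 Compounds are dispensed onto cells plated 4 h earlier at 1,000 per well, with HCVcc-Cre virus (about 0.5 moi) added next. Following 44 h of culture, luminescent signal is measured for 15 sec after 15 min with substrate at room temperature.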
# Cycloheximide cs – counter-screen for Shiga toxin inhibitors: cycloheximide protein synthesis inhibition; cell reporter, cycloheximide protein synthesis inhibition counterscreen; max response, %; actives 12% (n = 300,000); AID 2314; in the data active means max response mostly above about 13%, no sharp cut-off; inactive means mostly below about 14%; further: read at 38.3 µM for the half of the compounds with a filed dose; 0% is about no effect
# Shiga toxin inh – blocks Shiga toxin action in Vero cells. Vero cells, Shiga toxin protein synthesis inhibition reporter. inhibition, % at 38.7 µM. actives 9.2% (n = 290,000). AID 2315; in the data active means inhibition mostly above about 28%, no sharp cut-off; inactive means mostly below about 43%; further: 0% is about no effect
# HCMV inh – inhibitors of human cytomegalovirus; activity change, negative = inhibition, % at 57.5 µM; actives 4.5% (n = 410,000); HFF cells, HCMV-luciferase reporter, 72 h; stronger effect = lower value; in the data active means activity change below about -60%; inconclusive means no clear call, values can overlap the other calls; inactive means above about -39%; further: on the % scale 0 is the no-effect control and ±100 the full control effect
#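 Inhibition of viral replication was scored as loss of reporter luminescence in HFFs infected with HCMV-luciferase (MOI 1 PFU/cell) for 72 h; compounds tested at 2 doses, normalized to buffer and Salinomycin controls.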
# Pf growth 96h – P. falciparum growth inhibition at 96 hour, primary screen for plastid delayed-death inhibitors. Potency, µM (highest dose often 28.7 µM), for the others: at the top dose activity change, negative = inhibition, hits mostly inhibitors. actives 6.9% (n = 320,000). P. falciparum luciferase reporter growth, 96 h. AID 504834; further: potency means the concentration at half of the fitted maximal effect; on the % scale 0 is the no-effect control and ±100 the full control effect
#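 Readout is luminescence from an integrated firefly luciferase in P. falciparum. Red cells, 2% hematocrit and 0.05% parasitemia final, were cultured with compound through two parasite generations (96 hours) at 37 C, 5% CO2.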
# Pf growth 48h – P. falciparum growth inhibition at 48 hours (one generation); P. falciparum luciferase growth in erythrocytes, 48 h; Potency, µM (titrated, usually from 28.7 µM), inactives show top-dose activity change, negative = inhibition, most hits filed as inhibitors; actives 5.9% (n = 310,000); further: potency means the concentration at half of the fitted maximal effect; on the % scale 0 is the no-effect control and ±100 the full control effect
#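 Firefly luciferase activity from engineered P. falciparum reports growth; inhibitors lower the luminescent signal. Cultures contained 2% hematocrit erythrocytes at 0.1% final parasitemia.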
# An asterisk follows results filed as active; i = inactive; ? = inconclusive; nt = not tested or not shown. Unless noted, the call rests on the fitted dose curve; in most records, active means well fitted inhibition curve with a large enough effect; inconclusive means small, poorly fitted or top-dose-only effect, or another doubt; inactive means no such curve, though single readings can be large or run the other way.
SMILES,HCV inh,Cycloheximide cs,Shiga toxin inh,HCMV inh,Pf growth 96h,Pf growth 48h
CCOC(=O)N1CCC(N2C(=O)c3ccccc3C2Nc2ccc3c(c2)OCCO3)CC1 (stereo unspecified),1%,161*,128*,?,39%,nt
O=C(CCl)Nc1cccc(Oc2ccccc2)c1,?,7,-2,-97*,4.7µM*,?
CCOc1ccccc1N1CC(C(=O)Nc2ccc(S(=O)(=O)N3CCCCC3)cc2)CC1=O (stereo unspecified),2%,nt,nt,?,?,-4%
CC(=O)c1cccc(NC(=S)N2CCN(S(=O)(=O)c3ccc(F)cc3)CC2)c1,-8%,19*,0,?,?,?
Cc1nc2ccc(NC(=O)c3cccc(S(=O)(=O)N(C)c4ccccc4)c3)cc2s1,10µM*,-3,-3,nt,8.3µM*,?
COc1ccc(CN(C)C(=O)CNC(=O)c2cccs2)c(OC)c1,-10%,nt,nt,0,?,?
Cc1oc(-c2cccs2)nc1CSCC(=O)NC1CC1,19%,-3,-34,-2,-11%,10%
COc1ccc(C)cc1NC(=O)CNc1ccccc1CN(C)C1CCCCC1,-3%,-1,-10,-18,4.7µM*,15µM*
CC1CCN(c2nc(-c3ccccc3O)nc3ccccc23)CC1,?,2,-14,53,19%,?
Cc1ccc(NC(=O)/C=C/c2cccc(C(F)(F)F)c2)cc1,?,13,-8,?,2%,-12%
COc1ccc(CCN=C(C)c2cc(C)c(C)cc2O)cc1OC,-8%,-3,-5,-30,47%,-17%
O=C1N=C(N2CCCCC2)SC1=C1CCCCC1,-16%,33*,114*,-27,nt,93%
CCCCCCCCCCCC(=O)OCC(O)CO (stereo unspecified),nt,nt,nt,-2,-2%,-4%
Cc1cccc(-n2c(Cc3ccccc3)nnc2SCc2ccc([N+](=O)[O-])cc2)c1,?,-3,-6,-70*,7.4µM*,?
CC(=O)Nc1ccc(NC(=O)CSc2nnc(CNc3ccc(F)cc3)n2CC2CCCO2)cc1 (stereo unspecified),12%,-3,-17,-10,11%,?
CCOc1ccc(-c2nc(CSCC(=O)NC3CC3)c(C)o2)cc1,-26%,22*,2,?,23%,13µM*
O=C1COc2ccc(C(=O)CSc3ccccc3C(=O)O)cc2N1,5%,-3,8,-12,?,12%
COc1ccc(CCN2C(=NC(=O)C(C)C)SC3CS(=O)(=O)CC32)cc1 (stereo unspecified),3%,-3,33,38,16%,9%
C#CCn1cc(/C=N/Nc2nc3ccccc3[nH]2)c2ccccc21,?,54*,81*,-69*,7%,?
O=C(CCCOc1ccc(Cl)cc1Cl)N/N=C/c1ccccc1,-20%,8,-8,-25,-18%,8%
Cc1cccc(N(CC(=O)O)CC(=O)O)c1,40%,2,-7,7,13µM*,-13%
COc1ccc(/C=N/NC(=O)c2cccc(Br)c2)cc1COc1ccccn1,-9%,14*,11,47,24%,-12%
COCCCN1C(=O)C(=O)/C(=C(/O)c2ccc(S(=O)(=O)N3CCOCC3)cc2)C1c1ccc(C(C)C)cc1 (stereo unspecified),14%,0,24,-29,0%,-1%
COc1cc2c(cc1NC(=O)CN(C)Cc1cccc(OC)c1OC)oc1ccccc12,3.5µM*,11,-29,-25,0%,-27%
COc1cc2c(cc1OC)CN(c1nc(-c3cccnc3)nc3ccccc13)CC2,14µM*,-2,14,-36,12µM*,?
C[C@@H]1CN([C@@H](C)CO)S(=O)(=O)c2ccc(Br)cc2O[C@H]1CN(C)C(=O)Cc1cccnc1,nt,nt,nt,2,nt,nt
CC1CCN(C(=O)CN(Cc2ccc(F)cc2)S(C)(=O)=O)CC1,13%,-4,-10,47,-12%,-2%
CN1CCC(N(C)S(=O)(=O)c2ccc(NC(=O)COc3cccc(Cl)c3)cc2)CC1,?,nt,nt,-27,13µM*,9.3µM*
CC1CCCN(C(=O)C2CCN(S(=O)(=O)c3cccs3)CC2)C1 (stereo unspecified),5%,nt,nt,-23,4%,?
